Sampled rows, rich in hits. Any-hit rate of the full collection: about 7.8%.
VACV mCherry inh – inhibitors of vaccinia virus infection (mCherry reporter signal) | Vaccinia virus mCherry reporter infection, fluorescence | Potency, µM (titrated, usually from 36.5 µM), for inactives: at the highest dose activity change, negative = inhibition, hits mostly inhibitors | 310,000 tested, 0.63% active; calls by dose curve; tested in A549 cells; note: potency is the fitted concentration of half-maximal effect; nearly all actives have a fitted effect of over 35% in size
Vaccinia Venus – inhibitors of vaccinia virus (Venus reporter); 330,000 tested, 0.46% active; Vaccinia virus Venus reporter expression, fluorescence; Potency, µM (highest dose often 36.5 µM), without a hit: at the top dose activity change, negative = inhibition, usual class: inhibitors; calls by dose curve; tested in A549 cells; note: potency is the fitted concentration of half-maximal effect; nearly all actives have a fitted effect of over 30% in size
LASV entry inh – Lassa virus entry inhibition; Lassa virus pseudotype entry inhibition, cell reporter; Potency, µM (highest dose often 37.9 µM), for the others: at the top dose activity change, negative = inhibition, most hits filed as inhibitors; 300,000 tested, 1.2% active; calls by dose curve; tested in HEK293 cells; note: potency is the fitted concentration of half-maximal effect; nearly all actives have a fitted effect of over 50% in size
Marburg entry inh – Marburg virus entry inhibition; 300,000 tested, 1.8% active; Marburg virus pseudotyped entry inhibition, cell reporter; AID 540276; Potency, µM (top dose mostly 37.8 µM), for inactives: at the highest dose activity change, negative = inhibition, usual class: inhibitors; calls by dose curve; tested in HEK293 cells; note: potency is the fitted concentration of half-maximal effect
HCV inh – inhibitors of hepatitis C virus infection; Huh7.5.1 HCVcc-Cre infection, luciferase reporter, 44 h; Potency, µM (doses to about 41.8 µM), for the others: top-dose activity change, negative = inhibition, hits mostly inhibitors; 340,000 tested, 3.4% active; active = well fitted inhibition curve with a large enough effect; inconclusive = small, poorly fitted or top-dose-only effect, or another doubt; inactive = no such curve, though single readings can be large or run the other way; note: potency is the fitted concentration of half-maximal effect
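Cells (1,000/well) were plated 4 h before compound, then infected with HCVcc-Cre virus (~0.5 moi). After 44 h further culture, infection was read as luciferase luminescence following a 15 min substrate incubation at room temperature.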
HCMV antiviral – blocks human cytomegalovirus replication | HFF cells, HCMV-luciferase reporter, 72 h; hits give low values | activity change, negative = inhibition, % at 57.5 µM | AID 1259415 | 410,000 tested, 4.5% active; in the data active = activity change below about -60%; inconclusive = no clear call, values can overlap the other calls; inactive = above about -39%
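Screen run at 2 compound doses on HFFs infected with reporter HCMV, MOI 1 PFU/cell. Luciferase activity from cell lysates at 72 h post infection gave inhibition relative to buffer-only and Salinomycin wells.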
* hit, by the source's call; i = inactive; ? = inconclusive; · = not tested or not shown; + = active, no number; [ ] = remark or other dose. % is set by controls: 0 for no effect and ±100 for the full control effect.

SMILES	VACV mCherry inh	Vaccinia Venus	LASV entry inh	Marburg entry inh	HCV inh	HCMV antiviral
CCOC(=O)[C@@H](C)N(C(=O)OC(C)(C)C)S(=O)(=O)N(Cc1ccccc1)[C@@H](C(=O)OC)C(C)C	-4.6%	-12.7%	·	·	·	·
COc1ccc(Nc2nc(N3CCCCC3)c3ccccc3n2)cc1	?	?	?	?	?	-63.9*
Cc1ccccc1NC(=S)NCCc1ccc(S(N)(=O)=O)cc1	-12.2%	-8.8%	9.5%	?	1.9%	-34.8
CCOc1ccc(S(=O)(=O)N2CCCCC2)cc1NC(=O)C1COc2ccccc2O1 (stereo not given)	-12.0%	-20.7%	-17.6%	?	10µM*	-37.9
OC1(c2cccs2)CN(c2ccccc2)C2=[N+]1CCCC2 (stereo not given)	-11.8%	-13.5%	-1.2%	-22.8%[46.1 µM]	13.5%	-4.2
Oc1ccc2c3c1O[C@H]1c4[nH]c5ccccc5c4C[C@@]4(O)C(C2)N(CC2CC2)CCC314 (stereo not given in full)	-18.0%	-6.1%	18.3µM*	16.4µM*	·	·
COC(=O)Cc1nnn2c1[C@H](C)[C@H](c1cccc(OC)c1OC)OCC2	·	·	·	·	·	26.6
COc1ccc(OC)c(CNC(=O)c2cc(=O)[nH]c3ccc(S(=O)(=O)N4CCCCC4C)cc23)c1 (stereo not given)	-13.3%	-8.7%	?	·	·	-28.2
CCc1ccc(NC(=O)Cn2c(=O)n(-c3ccc(Cl)c(Cl)c3)c(=O)c3c(C)c(C)sc32)cc1	-2.2%	-2.6%	-22.2%[46.1 µM]	11.5%[46.1 µM]	·	-13.1
O=C(COc1ccccc1)c1cn(Cc2ccccc2)c2ccccc12	i	-15.9%	4.1%	?	-11.3%	-62.5*
COc1ccc(CNc2ncnc3c2[nH]c2cc(OC)c(OC)cc23)cc1	-12.0%	-17.4%	-2.3%[46.1 µM]	?	?	-9.5
CCc1ccc2nc(N3CCC(C(=O)O)CC3)sc2c1	-5.8%	4.9%	·	?	·	-29.6
Cc1nc(-c2ccccc2)sc1CCNC(=O)c1ccco1	6.4%	2.8%	4.1%[46.1 µM]	·	·	8.1
c1nc(N2CCCCC2)c2[nH]cnc2n1	-1.7%	-13.2%	-4.7%	?	-2.1%	-70.8*
Cc1nc2ccc(S(=O)(=O)NC(C(=O)N3CCN(c4cccc(Cl)c4)CC3)C(C)C)cc2s1 (stereo not given)	-12.5%	-1.6%	?	?	·	-21.2
Cc1ccc(S(=O)(=O)c2ccc([N+](=O)[O-])o2)cc1	?	?	?	7.94µM*	3.55µM*	-27.6
COc1ccc(Cn2nnnc2CN(Cc2cc3ccc(C)cc3[nH]c2=O)C2CCCC2)cc1	-13.5%	?	?	?	10µM*	-26.3
Cc1ccc(-c2nnn(CC(=O)N(CC(=O)NC3CCCCC3)c3cccc(F)c3)n2)o1	4.6%	-6.2%	·	-3.2%[46.1 µM]	3.5%	-22.0
Cn1c(=O)c(Nc2ccc(O)cc2)c2c3c(cccc31)C(=O)c1ccccc1-2	-28.1%	-19.7%	-4.0%	-28.7%	?	-60.7*
Cc1cc(Nc2cccc(F)c2)nc(N2CCOCC2)n1	·	·	·	·	3.55µM*	167.1
COc1ccc(-c2cc(C(=O)N/N=C/c3cccnc3)c3ccccc3n2)cc1	?	-17.1%	10µM*	?	-6.9%	?
O=C(CN(CC(=O)Nc1ccc(Br)cc1)CC(=O)Nc1ccc(Br)cc1)Nc1ccc(Br)cc1	·	·	·	·	·	-16.7
Cc1ccccc1CC1C(=O)Nc2ccc(Br)cc21 (stereo not given)	4.1%	-9.8%	-4.4%[46.1 µM]	-1.2%[46.1 µM]	·	?
C#CC[N+](C)(C)CC#Cc1ccc(Cl)cc1	?	?	-14.4%	-3.2%[46.1 µM]	-20.3%	-93.9*
COc1cc(C(=O)Nc2ccccc2OCc2cc(=O)n3cc(C)sc3n2)cc(OC)c1OC	-4.6%	-4.0%	-1.3%[46.1 µM]	10.7%[46.1 µM]	·	-5.2
SMILES	VACV mCherry inh	Vaccinia Venus	LASV entry inh	Marburg entry inh	HCV inh	HCMV antiviral
Cc1ccccc1NC(=O)NCC1CCN(c2ccc(S(=O)(=O)N3CCOCC3)cc2)CC1	-3.3%	-3.6%	-16.3%	-6.4%	35.5µM*	2.5
COc1ccccc1Cn1ccn(Cc2c(F)cccc2Cl)c(=O)c1=O	-9.8%	-3.7%	-12.5%[46.1 µM]	·	·	22.7
CC(C)C(=O)Nc1cccc(S(=O)(=O)c2cccc(NC(=O)C(C)C)c2)c1	·	?	0.631µM*	?	?	-24.9
NC(=S)c1ncc(C(F)(F)F)cc1Cl	-10.5%	-8.9%	0.1%	15.9%	9.7%	6.0
CN(C)C(=O)C(CCN1CCC(O)(c2ccc(Cl)cc2)CC1)(c1ccccc1)c1ccccc1	-5.6%	-24.2%	4.11µM*	4.11µM*	?	-25.0
Oc1ccccc1-c1nc(NCC2CCCO2)c2ccccc2n1 (stereo not given)	-21.5%	-27.1%	11.7%	-23.1%	12.6µM*	18.5
COc1cc2c(cc1OC)C1CC(=O)C(CC(C)C)CN1CC2 (stereo not given)	i	-5.9%	?	?	·	-61.5*
Nc1ncc(S(=O)(=O)NCc2ccccc2F)cn1	-14.5%	-4.7%	17.2%[46.1 µM]	·	·	-33.7
Cc1ccc(CCNC(=O)c2cc3c(s2)-c2ccccc2OC3)cc1	-2.5%[7.34 µM]	-13.4%[7.34 µM]	·	-0.7%[46.1 µM]	·	-88.6*
Cc1c(Cl)cccc1NC(=O)Cn1nc(C)c2sc3ccccc3c2c1=O	?	?	27.8%[46.1 µM]	?	·	10.1
O=c1onc(-c2ccccc2)n1Cc1ccc([N+](=O)[O-])cc1	?	-8.4%	·	·	·	-75.1*
COc1ccc2oc(=O)cc(CN3CCN(C(=O)c4ccccc4)CC3)c2c1	-3.9%	-5.9%	-1.0%[46.1 µM]	9.6%[46.1 µM]	·	8.1
CCCCn1nc(C(=O)N(C)C2CCCCC2)c2ccccc2c1=O	·	·	·	·	0.9%	-106.2*
COc1ccc(-c2cn3cccnc3n2)cc1NC(=O)C(C)Oc1ccccc1 (stereo not given)	?	-16.1%	?	?	22.4µM*	-24.0
COc1ccc(-c2ccc(C#N)c(SCC(=O)Nc3sc4c(c3C#N)CCC4)n2)cc1OC	·	·	14.6µM*	?	?	-87.9*
Cc1nn(Cc2ccccc2)c2c1C(c1cccc(Cl)c1)C(C#N)=C(N)O2 (stereo not given)	·	-9.5%	-25.5%	?	?	-60.2*
O=C(Nc1ccc(NC(=O)c2cccs2)cc1)c1ccc(Cl)cc1	-3.2%	-3.9%	-1.9%[46.1 µM]	·	·	1.7
CCS(=O)(=O)c1ncc(Cl)c(C(=O)Nc2ccc(S(=O)(=O)N3CCCC(C)C3)cc2)n1 (stereo not given)	?	?	?	?	12.6µM*	-101.3*
O=C(N/N=C/c1sc(N2CCOCC2)nc1-c1ccccc1)c1ccc(O)cc1	-7.7%	8.2%	?	-8.9%[46.1 µM]	?	48.9
CCC[C@@H](CN[C@@H](CNC)[C@H](C)CC)NCC1CCC(C(C)(C)C)CC1 (stereo not given in full)	?	12.6µM*	·	·	7.94µM*	-99.0*
